Screens (PubChem)
IMPase cell inh – cell-permeable inhibitors of inositol monophosphatase (IMPase) | P97697 | inhibition (IP1 accumulation), % at 46.1 µM | CHO-M1 cells, IP1 accumulation, HTRF TR-FRET ratio | 120,000 tested, under 10 active; active means well fitted curve in the direction sought with a large enough effect in the signal ratio, not every such curve was filed as active; inconclusive means small, poorly fitted or top-dose-only effect, or a change in a side signal; inactive means no such curve, though single readings can be large or run the other way; the % refers to the signal ratio;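 further: cells stimulated with carbachol in lithium chloride buffer; higher means more IMPase inhibition seen as more IP1 and lower FRET ratio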
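Elevated IP1 in lysates lowers TR-FRET signal (665/620 ratio and 620 channel reported). Cells were CHO-M1, given carbachol (50 uM as added) plus 50mM LiCl, pH 7.4, 30 min, 37C; compounds titrated up to 46 uM; AC50 by Hill equation.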
ALOX12 inhib – blocks human 12-lipoxygenase activity. 150,000 compounds, 0.12% hits. purified 12-hLO, xylenol orange hydroperoxide absorbance. Potency, µM (series often up to 57.1 µM), hits mostly inhibitors. P18054. AID 1452; further: nearly all actives have a fitted effect of over 55% in size
Target sequence (P18054 whole entry, looked up): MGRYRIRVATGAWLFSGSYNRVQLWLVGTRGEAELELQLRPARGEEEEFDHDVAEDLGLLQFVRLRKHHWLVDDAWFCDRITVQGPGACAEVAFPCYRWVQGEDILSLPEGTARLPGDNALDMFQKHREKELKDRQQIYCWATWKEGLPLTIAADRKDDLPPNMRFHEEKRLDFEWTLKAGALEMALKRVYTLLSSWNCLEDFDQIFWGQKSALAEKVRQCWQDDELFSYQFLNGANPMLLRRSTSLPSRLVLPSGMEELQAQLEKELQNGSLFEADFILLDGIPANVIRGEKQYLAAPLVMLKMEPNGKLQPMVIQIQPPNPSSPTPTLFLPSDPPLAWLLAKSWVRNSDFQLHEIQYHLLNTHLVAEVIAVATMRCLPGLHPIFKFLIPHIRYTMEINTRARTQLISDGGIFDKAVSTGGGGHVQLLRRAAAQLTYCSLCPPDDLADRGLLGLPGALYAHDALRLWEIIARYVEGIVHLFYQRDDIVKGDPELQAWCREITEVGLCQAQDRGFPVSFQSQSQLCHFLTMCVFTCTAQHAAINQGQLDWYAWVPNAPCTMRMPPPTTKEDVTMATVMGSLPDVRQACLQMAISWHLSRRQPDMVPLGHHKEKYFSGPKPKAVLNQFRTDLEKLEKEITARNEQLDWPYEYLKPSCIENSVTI
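Purified human 12hLO (150 nM), preincubated 15 min with compound, then 40 uM arachidonic acid for 30 min, room temperature, Hepes pH 7.0 with 0.01% Triton X-100. Hydroperoxide detected by ferrous iron/xylenol orange; 573/405 nm absorbance ratio gives reaction progress.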
HPGD inh – HPGD (human) dehydrogenase inhibition; 150,000 compounds, 4.3% hits; purified HPGD, NADH fluorescence kinetic, PGE2 substrate; Potency, µM, usual class: inhibitors; active means well fitted inhibition curve with a large enough effect, not every such curve was filed as active; inconclusive means small, poorly fitted or top-dose-only effect, or another doubt; inactive means no such curve, though single readings can be large or run the other way
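NADH formation kinetics: reaction with 30 uM PGE2 and 1 mM NAD+ (final), 20 nM enzyme, Tris-HCl pH 8 with Tween 20, after 15 min compound preincubation at room temperature. Fluorescence change, last versus first of five reads.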
IMPase Li inh – cell-permeable IMPase inhibitors with lithium potentiation. 210,000 compounds, 0.35% hits. CHO-M1 cells, IP1 TR-FRET (IP-One), carbachol + lithium. AID 1457. Potency, µM (top dose mostly 59.4 µM), actives largely listed as inhibitors;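 further: IP1 builds up when IMPase is blocked and the TR-FRET signal falls; nearly all actives have a fitted effect of over 50% in size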
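Steps: plate 2000 CHO-M1 cells per well and culture 16–30 h; add compound and lithium; incubate 30 min, 37C; add d2-IP1 tracer and Eu cryptate anti-IP1 antibody in lysis buffer; read after 10 min at room temperature.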
15-hLO-2 inh – 15-hLO-2 (ALOX15B) enzyme inhibition | O15296 | purified 15hLO-2, xylenol orange hydroperoxide absorbance | Potency, µM (doses to about 57.1 µM), most hits filed as inhibitors | 110,000 compounds, 0.56% hits | AID 881; further: nearly all actives have a fitted effect of over 60% in size
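Read-out: hydroperoxide product oxidises ferrous iron, measured as xylenol orange complex via the 573-to-405 nm absorbance ratio after 30 min. Reaction: 50 nM enzyme, 15 min compound preincubation, 45 uM arachidonic acid, 90 min RT, Hepes pH 7.5 with Triton X-100.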
PNC inhibitor – blocks assembly of the perinucleolar compartment; AID 2417; activity change (PNC), negative = inhibition, % at 10 µM; PC3M PTB-GFP, PNC prevalence imaging, 16 h; stronger effect = lower value; 140,000 compounds, 3.1% hits;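 active means readout at or below -70, meaning at least 70% loss of cells showing the perinucleolar compartment, a nuclear body marking cancer cells; inconclusive means readout between -30 and a set limit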
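PC3M cells stably expressing PTB-GFP, 750–1000 cells/well, treated 16 h at 37 °C with compound (23 nl of library stock), in duplicate. After paraformaldehyde fixation and Hoechst stain, imaged at 20x; PNC prevalence scored by image analysis.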
A number is an active result; . = inactive; ? = inconclusive; / = not tested or not shown; [ ] = another dose, or the depositor's remark. Shown are actives, neighbours in structure and some others; about 5.3% of the full set was active somewhere. Unless noted, the call rests on the fitted dose curve; in most records, active means well fitted curve in the direction sought with a large enough effect; inconclusive means small, poorly fitted or top-dose-only effect, or another doubt; inactive means no such curve, though single readings can be large; an effect the other way counts as inactive or inconclusive.

SMILES	IMPase cell inh	ALOX12 inhib	HPGD inh	IMPase Li inh	15-hLO-2 inh	PNC inhibitor
Cc1ccc2nsnc2c1S(=O)(=O)N(Cc1ccco1)Cc1cc2ccc(C)c(C)c2[nH]c1=O	.	.	.	.	.	-81.8
O=C(NCc1ccc(Cl)cc1Cl)C1CCN(S(=O)(=O)c2ccc3c(c2)OCCCO3)CC1	.	.	.	.	/	.
Cc1noc(C)c1-c1ccc2ncnc(NC3CCNCC3)c2c1	/	/	/	.	.	/
Cc1cc(NC(=O)CCCC(=O)Nc2ccc(F)cc2)no1	.	.	.	.	.	.
CCOc1nc(Nc2ccc(OC)cc2)nc(OCC)n1	.	.	.	.	.	?
CCS(=O)(=O)N1CCN(c2ccc(Cl)cc2[N+](=O)[O-])CC1	.	.	.	.	/	-83
COc1ccc(-n2cnc3cc(C(=O)NCCN4CCOCC4)ccc32)cc1	/	/	/	.	/	/
Cc1cccc2cc(C3CC(c4ccco4)=NN3S(=O)(=O)c3ccccc3)c(Cl)nc12 (configuration not stated)	/	.	.	.	/	-91.3
CN1/C(=C\C=C(/C#N)C(=O)Nc2ccccc2F)C(C)(C)c2ccccc21	/	.	.	.	/	-83.0
CCOC(=O)CSc1nc2ccc(S(=O)(=O)N3CCOCC3)cc2[nH]1	.	.	.	.	.	.
CSc1nc2ccc(NS(=O)(=O)c3ccccc3F)cc2s1	/	.	25.1µM	.	/	.
CC(=O)Nc1ccc(NC(=S)Nc2ccccc2)cc1	.	.	.	.	.	.
CCOC(=O)C1CCCN(C(=O)COc2ccc(N(C)S(=O)(=O)c3ccc(F)cc3)cc2)C1 (configuration not stated)	/	/	/	.	/	/
CCOC(=O)N1CCN(c2c(NCc3ccc(Cl)cc3)c(=O)c2=O)CC1	.	.	.	.	.	?
Brc1ccccc1Cn1c(-c2cscn2)nc2ccccc21	.	.	.	.	.	.
COC(=O)c1cc(CNC(=O)c2cccc(Cl)c2)ccc1OC	.	.	.	.	/	-89
O=C(NCc1ccccn1)c1cn(-c2ccccc2)nc1-c1ccc(Cl)cc1	.	.	.	.	/	.
O=C(O)c1ccc(N2Cc3ccccc3C2)cc1O	.	.	16µM	.	.	.
CCn1c(=O)c2ccccc2n2c(SCC(=O)N3CCCc4ccccc43)nnc12	.	.	.	.	.	.
COC(=O)COc1ccc(NS(=O)(=O)c2cccc([N+](=O)[O-])c2)cc1	/	/	/	.	/	/
CCCCCn1cnc2c(sc3nc4c(cc32)CSC(C)(C)C4)c1=O	/	.	?	.	/	?
CCCCSc1nc2c(c(=O)[nH]1)CCC2	.	.	28.2µM	.	.	.
Cn1c(=O)c2c(nc(Sc3ncccn3)n2Cc2ccccc2Cl)n(C)c1=O	.	.	.	.	.	?
CCOC(=O)CCC(NC(=O)CCCC(=O)NC(CCC(=O)OCC)C(=O)OCC)C(=O)OCC (configuration not stated)	.	.	.	.	/	.
COc1ccc(-n2c(-c3cccc(OC)c3)nc(=S)c3c2CCCC3)cc1	?	.	.	7.94µM	?	.
SMILES	IMPase cell inh	ALOX12 inhib	HPGD inh	IMPase Li inh	15-hLO-2 inh	PNC inhibitor
Cc1ccc(CSc2nc3ccccc3c(=O)[nH]2)cc1	/	/	/	.	/	/
CC(C(=O)Nc1ccc2c(c1)OCO2)N(c1ccc(Cl)cc1)S(C)(=O)=O (configuration not stated)	.	.	.	.	.	.
COC(C#CCCN(C)C)(c1ccccc1)c1ccccc1	.	.	.	.	/	.
C[C@H](CN(C)C)C(O)(c1ccccc1)c1ccccc1	/	.[11.4 µM]	.	.	.[11.4 µM]	/
CCc1cccc(Nc2c3c(nc4ncnn24)CCC3)c1	/	/	/	.	/	/
O=C(NCCO)C1COc2ccccc2O1 (configuration not stated)	/	/	/	.	/	/
O=C(N/N=C/C(Br)=C\c1ccccc1)c1n[nH]c2c1CCC2	.	.	?	.	.	?
CC(C)(C)n1nnnc1C(c1ccc(C(F)(F)F)cc1)N(Cc1ccc(F)cc1)Cc1ccco1 (configuration not stated)	.	.	.	.	/	-119
CC(C)=CCc1c(O)cc2occ(-c3ccc4c(c3)OCO4)c(=O)c2c1O	/	.	25µM	.	.	/
COc1ccc2c(c1)OCC(Cc1ccc(O)c(OC)c1)C2=O (configuration not stated)	/	?	?	.	.	/
O=C(Cc1ccc2c(c1)CCCC2)Nc1ccccc1Br	.	.	25.1µM	.	.	.
O=C1N=C(N2CCC(Cc3ccccc3)CC2)S/C1=C/c1cn[nH]c1-c1ccccc1	.	.	25µM	.	.	.
Nc1c(C(=O)NCC2CCCO2)sc(=S)n1-c1ccccc1 (configuration not stated)	.	.	25µM	.	.	.
CCCCC(=O)N(C)C	/	.	.	.	.	/
